In paper PMC7826789 (International Journal of Molecular Sciences, 2021):

These compounds were tested on PRKD1.
With `Cc1cccc(-c2nc(Nc3ccncc3)c3ccccc3n2)n1` [GW855857] the Kinases covered was “PRKD1”.
For `Cc1cccc(-c2cc(Nc3ccncc3)c3ccccc3n2)n1` [GSK223675], the Kinases covered was “PRKD1”.
With `COc1ccc2nc(-c3cccc(C)n3)nc(Nc3ccncc3)c2c1` [GSK204919] the Kinases covered was “PRKD1”.
In the case of `C[C@@H]1CCNC(=O)c2cc3ccc(C(=O)Nc4nc5ccccc5n4CCCN(C)C)cc3n21` [BI00645435], the Kinases covered is reported as “PRKD1”.

The compounds below were run on RAF1.
In the case of `O=C1Nc2ccc(C(=O)c3ccco3)cc2C1=Cc1cc(Cl)c(O)c(Cl)c1` [GW406108X], the Kinases covered is reported as “RAF1”.
`CN(C)CCOc1ccc(-c2nc(-c3ccc4c(c3)CC/C4=N\O)c(-c3ccncc3)[nH]2)cc1` [SB-590885] was tested, and the Kinases covered was “RAF1”.
In the case of `CCCS(=O)(=O)Nc1ccc(F)c(-n2cc(-c3cncc(OC)c3)nn2)c1F` [BI00865461], the Kinases covered is reported as “RAF1”.

These compounds were tested on RET.
With `COc1cc2ncnc(Nc3cccc(Cl)c3F)c2cc1O[C@H]1CC[C@H]([C@@H]2NCCNC2=O)CC1` [BI00133844] the Kinases covered was “RET”.
With `COc1cc2c(cc1OC)C(=C(Nc1ccccc1)c1cccc(CN)c1)C(=O)N2` [BIBF0846CL] the Kinases covered was “RET”.
With `Cl.O=C(Nc1ccc(Oc2ccc3[nH]c(NC(=O)c4ccccc4)nc3c2)cc1)Nc1cc(C(F)(F)F)ccc1F` [GW709042A] the Kinases covered was “RET”.

These compounds were tested on RIPK1.
`Cn1cc(-c2ccc3c(c2)CCN3C(=O)Cc2cccc(C(F)(F)F)c2)c2c(N)ncnc21` [GSK2606414] was tested, and the Kinases covered was “RIPK1”.
`CN1C(=O)[C@@H](NC(=O)c2cc(Cc3ccccc3)on2)COc2ccccc21` [GSK481] was tested, and the Kinases covered was “RIPK1”.
For `Cc1cccc(CC(=O)N2CCc3c2ccc(-c2cn(C)c4ncnc(N)c24)c3F)n1` [GSK2656157], the Kinases covered was “RIPK1”.

What follows are compounds tested on RIPK2.
For `CN(C)CCOc1ccc(-c2nc(-c3ccc4c(c3)CC/C4=N\O)c(-c3ccncc3)[nH]2)cc1` [SB-590885], the Kinases covered was “RIPK2”.
For `CC(C)(C)S(=O)(=O)c1ccc2nccc(Nc3n[nH]c4ccc(F)cc34)c2c1` [GSK583], the Kinases covered was “RIPK2”.
For `COc1cc(-c2cncc(-c3cnn(C4CCNCC4)c3)c2)cc(OC)c1OC` [K05908], the Kinases covered was “RIPK2”.

The compounds below were run on RIPK3.
In the case of `Cc1cc(-c2cnc(N)c3c(-c4ccc5scnc5c4)csc23)n(C)n1` [GSK843], the Kinases covered is reported as “RIPK3”.
For `CNC(=O)c1ccc2c(c1)ncn2-c1ccc(CC(=O)OC(C)(C)C)cc1` [GSK840], the Kinases covered was “RIPK3”.
In the case of `CC(C)S(=O)(=O)c1ccc2nccc(Nc3ccc4scnc4c3)c2c1` [GSK872], the Kinases covered is reported as “RIPK3”.
